Out of some 310,000 compounds screened, about 1,000 (0.32%) were called active. The rule behind the calls is not given here. Only a sample is shown. Potency and affinity values are given separately.

The assay is described as follows: Inhibition of PhoP regulon, Salmonella typhi GFP reporter cells, confirmation, 4 h (AID 1850).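 Note: 0% = induced wells with vehicle and 100% = uninduced wells.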 The following applies: Salmonella Typhi PhoP-promoter GFP reporter, fluorescence, at 50 µM, hits give high values.
For orientation: inhibition means the drop in the measured response relative to a control, in per cent. For the compound `Nc1ccc2nonc2c1[N+](=O)[O-]`, the inhibition is -75.7% (inactive).
As for `Nc1cc(N2CCCCCC2)c2nonc2c1[N+](=O)[O-]`, the inhibition is -0.89% (inactive).
Regarding `COCCn1c(=S)[nH]c2cc(C(=O)NCCCN3CCOCC3)ccc2c1=O`, the inhibition was -1.91% (inactive).
On to `O=C(NC1CCSC1=O)c1cccc(Cl)c1` (centres undefined), for which the inhibition is 3.01% (inactive).
With `CCN1/C(=C\C=C\C2=[N+](CC)c3ccccc3C2(C)C)C(C)(C)c2ccccc21`, the inhibition is -46.5% (inactive).
With `CN1/C(=C\C=O)C(C)(C)c2ccccc21`, the inhibition was 1.84% (inactive).
Take `O=C(Nc1cc2c3c(c1)CC(=O)N3CCC2)c1cccc(F)c1`: the inhibition is 6.53% (inactive).
Take `O=C(c1ccc(F)cc1)c1ccc(N2CCCCC2)cc1`: the inhibition is -11.2% (inactive).
In the case of `CN(CC(=O)Nc1ccc(S(N)(=O)=O)cc1)c1ccccc1`, the inhibition was 14.4% (inactive).
`CSc1ccccc1C(=O)Nc1cc(C)ccc1C`: the inhibition is 7.98% (inactive).
As for `Cc1ccccc1NC(=O)c1ccccc1O`, the inhibition was 4.26% (inactive).
`O=[N+]([O-])c1cccc(-c2cc3ccccc3[nH]2)c1`: the inhibition was -7.23% (inactive).
`O=C(N/N=C/c1cc2ccccc2[nH]1)c1ccccc1Cl`: the inhibition is 12.6% (inactive).
Regarding `COc1ccc(N(CC(=O)N2CCN(c3cc(C)ccc3C)CC2)S(=O)(=O)c2c(C)noc2C)cc1`, the inhibition is 4.32% (inactive).
As for `CCC(C)NC(=O)C1c2ccccc2C(=O)N(c2ccc(OC)cc2)C1c1ccc(OC)cc1` (centres undefined), the figure is -3.48% (inactive); as for `Nc1nonc1-n1nnc(C(=O)N/N=C/c2ccc(Br)cc2)c1CSC1=NCCS1`, 6.84% (inactive).
Take `O=C(N/N=C/c1cc(Br)c(O)c(Br)c1)c1cccnc1`: the inhibition is 19.1% (inactive).
As for `O=C(N/N=C/c1ccc(O)cc1O)c1ccncc1`, the inhibition is 1.18% (inactive).
In the case of `Nc1nonc1-n1nnc(C(=O)N/N=C/c2c(Cl)cccc2Cl)c1CSC1=NCCS1`, the inhibition is -8.07% (inactive).
Regarding `O=C(N/N=C/c1cc2ccccc2nc1Cl)c1ccncc1`, the inhibition was -3.32% (inactive).
Turning to `O=C(N/N=C/c1cc2c(cc1Cl)OCO2)c1ccncc1`, the inhibition was -3.87% (inactive).
Turning to `O=C(N/N=C/c1ccccc1Cl)c1ccncc1`, the inhibition was -2.44% (inactive).
As for `O=C(N/N=C/c1cc(Br)c(O)c(Br)c1O)c1cccnc1`, the inhibition was -12.7% (inactive).
As for `COc1ccc(CNC(=O)CCNS(=O)(=O)c2ccc(Br)s2)cc1`, the inhibition was -1.05% (inactive).
As to `O=C(CN1C(=O)C2C3C=CC(C3)C2C1=O)Nc1nc(SCc2ccc(Cl)cc2)n[nH]1` (centres undefined), the inhibition was 3.67% (inactive).
With `O=C(O)COCC(=O)NC1CCN(Cc2ccccc2)CC1`, the inhibition was -0.41% (inactive).
On to `CC(CN1CCCCC1)OC(=O)c1ccccc1F` (centres undefined), for which the inhibition was -3.63% (inactive).
Regarding `Cc1nn(C(C)C(=O)NC2CCC(C)CC2)c(=O)c2nn(-c3ccccc3)c(C)c12` (centres undefined), the inhibition was -5.27% (inactive).
As to `Cc1ccc(Cl)cc1NC(=O)C1CC(=O)Nc2ncnn21` (centres undefined), the inhibition is -13% (inactive).
Regarding `CNC(=S)N/N=C/c1cc(Br)cc(Br)c1O`, the inhibition is 6.75% (inactive).
For the compound `O=C(N/N=C/c1ccccc1O)NC12CC3CC(CC(C3)C1)C2`, the inhibition is 6.48% (inactive).
Consider `O=C(N/N=C/c1ccc(Cl)cc1Cl)c1ccncc1`, for which the inhibition is -12.1% (inactive).
Then `O=C1NCCCC1C(=O)N/N=C/c1ccccc1O` (centres undefined), with -6.72% (inactive).
As to `O=C(N/N=C/c1coc2ccc(Cl)cc2c1=O)c1ccncc1`, the inhibition was -3.86% (inactive).
Regarding `O=C(C[n+]1ccccc1)N/N=C/c1cc(Br)cc(Br)c1O`, the inhibition was 1.91% (inactive).
In the case of `Nc1nonc1C(=O)N/N=C/c1cc2c(cc1Br)OCO2`, the inhibition is -18.8% (inactive).
As for `Nc1nonc1C(=O)N/N=C/c1ccc(Br)o1`, the figure is -7.75% (inactive); as for `CCOC(=O)C1CCCCN1Cc1cccc(OC)c1OC` (centres undefined), -6.91% (inactive).
Turning to `CCC(=O)NC(=S)Nc1ccc(NC(=O)c2ccco2)c(OC)c1`, the inhibition is -4.57% (inactive).
Take `Cc1cc(=O)c(C(=O)O)nn1-c1cccc(C(F)(F)F)c1`: the inhibition is 3.22% (inactive).
As for `Cc1[nH]n(-c2ccccc2)c(=O)c1/C=N/NC(=O)c1ccc(O)cc1O`, the figure is 4.8% (inactive); as for `Cc1ccc(C)c(CN2CCC(CNC(=O)CCc3nnc4ccc(N5CCCCC5)nn34)CC2)c1`, -0.65% (inactive); as for `O=C(CSc1nnc(CNC(=O)c2cccs2)o1)Nc1cccc(Cl)c1`, -8.62% (inactive).
Regarding `O=C(CC1SC(N2CCCC2)=NC1=O)Nc1ccc(C(=O)N2CCN(c3cccc(Cl)c3)CC2)cc1` (centres undefined), the inhibition was -3.88% (inactive).
Take `Cc1ccc(S(=O)(=O)N[C@@H](CO)C(=O)N[C@@H](Cc2ccc(O)cc2)C(=O)O)cc1`: the inhibition is 3.35% (inactive).
For `Cc1ccc2c(c1)NC(=O)C(CC(=O)NCCCN1CCCCC1)O2` (centres undefined), the inhibition was -5.47% (inactive).
Then `COc1cc(Cl)c(C)cc1NC(=O)CCCN1C(=O)CCC1=O`, with -6.87% (inactive); and `CN1CCN(C(=O)c2ccc(CS(=O)Cc3ccc(Cl)cc3)o2)CC1` (centres undefined), with -3.59% (inactive).
Consider `COc1cccc(CNS(=O)(=O)c2ccc(S(=O)(=O)NC3CC3)cc2)c1`, for which the inhibition is 0.68% (inactive).
For `CCCc1cc(=O)oc2c3c(cc(OCC(=O)N4CCC[C@H]4C(=O)O)c12)OC(C)(C)CC3`, the inhibition is -1.72% (inactive).
Turning to `COc1ccc(CNC(=O)CSc2nnnn2-c2ccc(O)cc2)cc1`, the inhibition is 4.45% (inactive).
As to `Cc1ccc(CN2CCC(CNS(=O)(=O)c3ccc(-c4ccc(=O)[nH]n4)s3)CC2)cc1`, the inhibition is -17.1% (inactive).
Consider `Cc1ccc(Nc2nc(N)nc(CSC(=S)N3CCN(c4ccccc4)CC3)n2)cc1`, for which the inhibition was 5.34% (inactive).
Consider `COc1ccccc1NC(=O)Nc1ccc(CC#N)cc1`, for which the inhibition is -23.3% (inactive).
As for `O=c1oc2ccccc2n1Cc1ccccc1F`, the figure is 0.75% (inactive).
Then `O=c1[nH]cc(NCCc2ccccc2)c(=O)[nH]1`, with 2.68% (inactive); and `O=C(CNC(=O)c1ccncc1)N/N=C/c1cc(Br)ccc1O`, with 14.9% (inactive).
As for `O=C(N/N=C/c1cc([N+](=O)[O-])ccc1O)c1ccncc1`, the figure is 12.7% (inactive).
Consider `CC(=O)Nc1ccc(C(=O)N/N=C/c2cc(Br)cc(Br)c2O)cc1`, for which the inhibition is -13.1% (inactive).
Regarding `O=C(N/N=C/c1cc(Br)cc(Br)c1O)c1cccc(S(=O)(=O)N2CCOCC2)c1`, the inhibition was 17.9% (inactive).
With `O=C(N/N=C/c1cc(Cl)ccc1O)c1ccc(Br)cc1`, the inhibition was -15.2% (inactive).
On to `O=C(CP(=O)(c1ccccc1)c1ccccc1)N/N=C/c1cc(Br)cc(Br)c1O`, for which the inhibition was -0.96% (inactive).
As for `COc1c(Br)cc(Br)cc1/C=N/NC(=O)c1ccncc1`, the inhibition was -12.1% (inactive).
For `O=C(N/N=C/c1cccnc1)c1cccc(Cl)c1`, the inhibition is 41% (inactive).

The record behind these values is PubChem BioAssay AID1850 (Southern Research Specialized Biocontainment Screening …, 2009).
